Experimental findings from PubChem BioAssay (NCI) are described below.

This is part of a sample that, as a whole, favours compounds with a hit. Of some 83,000 tested, about 20% had one in any assay.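 48-hour exposure, single concentration, 96-well plates; percent growth endpoint where 0 means no net growth. Active: below 10.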 A number with no mark means an inactive call. Activity calls are given as the source filed them.

Some test systems named below: SR leukemia; RPMI-8226 leukemia; OVCAR-8 ovarian; OVCAR-5 ovarian; OVCAR-4 ovarian; SK-OV-3 ovarian; IGROV1 ovarian; OVCAR-3 ovarian; HS 578T breast; NCI/ADR-RES ovarian; T-47D breast; BT-549 breast; MDA-MB-435 melanoma; SW-620 colon; MCF7 breast; HCT-116 colon; HCC-2998 colon; KM12 colon.
Holding throughout (test): NCI-60 one-dose screen, 48 h (100 = growth as untreated, 0 = no growth, -100 = all killed)
Conditions in all cases: 10 µM unless noted

Turning to `CCNC(=O)Oc1ccc(/C(=C(/C)c2ccccc2)c2ccc(OCCN3CCCCCC3)cc2)cc1`, the growth is 0.632% (active) in the assay on SR leukemia; -32.8% (active) in the assay on RPMI-8226 leukemia; 7.06% (active) in the assay on OVCAR-8 ovarian; 35.1% in the assay on OVCAR-5 ovarian; 36.4% with OVCAR-4 ovarian; 51.8% in the assay with SK-OV-3 ovarian. Moreover, the growth is 32.9% in the assay on IGROV1 ovarian; 6.04% (active) with OVCAR-3 ovarian; -12.8% (active) with HS 578T breast; 24.4% with NCI/ADR-RES ovarian; 2.6% (active) with T-47D breast; -3.35% (active) with BT-549 breast. Moreover, the growth is -35.5% (active) with MDA-MB-435 melanoma; -42.9% (active) in the assay with SW-620 colon; 7% (active) in the assay with MCF7 breast; -78% (active) in the assay with HCT-116 colon; 25.3% with HCC-2998 colon; 5.22% (active) with KM12 colon.
Regarding `COc1c(N2CC3CCCNC3C2)c(F)cc2c(=O)c(C(=O)N/N=C/c3ccc(F)cc3)cn(C3CC3)c12` (centres undefined), the growth in the assay with SR leukemia was -24.6% (active); with RPMI-8226 leukemia, 60.2%; with OVCAR-8 ovarian it was 91.7%; in the assay with OVCAR-5 ovarian it was 95.6%; with OVCAR-4 ovarian, 90.5%; with SK-OV-3 ovarian, 110%. Moreover, the growth was 97.9% in the assay on IGROV1 ovarian; 92.9% in the assay with OVCAR-3 ovarian; 94.4% with HS 578T breast; 89.4% in the assay with NCI/ADR-RES ovarian; 96.1% in the assay with T-47D breast; 84.8% in the assay with BT-549 breast. Besides, the growth with MDA-MB-435 melanoma is 91%; in the assay with SW-620 colon, 99.5%; in the assay on MCF7 breast it was 75.9%; with HCT-116 colon, 67.9%; in the assay on HCC-2998 colon it was 97.3%; with KM12 colon, 104%.
As for `N=c1c2cc(-c3ccccc3)oc2ncn1/N=C/c1ccc(Br)cc1`, the growth with SR leukemia was 30.1%; with RPMI-8226 leukemia, 92.4%; in the assay on OVCAR-8 ovarian, 80.7%; in the assay with OVCAR-5 ovarian it was 49.3%; in the assay on OVCAR-4 ovarian, 19.7%; in the assay on SK-OV-3 ovarian it was 101%. In addition, the growth in the assay on IGROV1 ovarian is 42.8%; with OVCAR-3 ovarian, -7.71% (active); with HS 578T breast, 79.1%; with NCI/ADR-RES ovarian, 22.3%; in the assay on T-47D breast, 79.6%; with BT-549 breast, 101%. Moreover, the growth is 61.6% in the assay on MDA-MB-435 melanoma; 31% in the assay on SW-620 colon; 65.6% in the assay on MCF7 breast; 50.7% in the assay with HCT-116 colon; 100% with HCC-2998 colon; 23.9% with KM12 colon.
Consider `O=C(NCCN1CCCC1)c1ccc(-c2nc3ccc4[nH]ncc4c3c3c2CCCC3)cc1`, for which the growth with SR leukemia is -24.4% (active); in the assay with RPMI-8226 leukemia, -15% (active); with OVCAR-8 ovarian it was 10.9%; in the assay with OVCAR-5 ovarian it was 23.5%; in the assay with OVCAR-4 ovarian, 16%; with SK-OV-3 ovarian, 0.026% (active). Moreover, the growth is 1.22% (active) in the assay with IGROV1 ovarian; 1.47% (active) in the assay on OVCAR-3 ovarian; -1.99% (active) in the assay on HS 578T breast; 93.2% in the assay with NCI/ADR-RES ovarian; 23% with T-47D breast; -33.4% (active) in the assay on BT-549 breast. Further, the growth with MDA-MB-435 melanoma is 12.3%; in the assay on SW-620 colon, 1.5% (active); in the assay with MCF7 breast, -9.45% (active); in the assay with HCT-116 colon, 1.82% (active); in the assay on HCC-2998 colon, -1.05% (active); with KM12 colon, 1.12% (active).
In the case of `Nc1ncc(-c2ccc3ncnc(N4CCc5cc(F)c(F)cc54)c3c2)cn1`, the growth with SR leukemia is 23.9%; in the assay on RPMI-8226 leukemia, 4.99% (active); with OVCAR-8 ovarian, 33.3%; in the assay with OVCAR-5 ovarian it was 38.1%; in the assay on OVCAR-4 ovarian, 43.9%; with SK-OV-3 ovarian, 9.09% (active). Moreover, the growth in the assay with IGROV1 ovarian was -6.07% (active); with OVCAR-3 ovarian, 26.3%; with HS 578T breast, -15.4% (active); in the assay with NCI/ADR-RES ovarian, 35.8%; in the assay on T-47D breast, 4.14% (active); in the assay on BT-549 breast, 12.3%. Moreover, the growth with MDA-MB-435 melanoma is 30.2%; in the assay with SW-620 colon it was 54.4%; in the assay on MCF7 breast, 14.4%; in the assay with HCT-116 colon it was 28.9%; in the assay with HCC-2998 colon it was 31.9%; with KM12 colon, 45.3%.
As to `Cc1ccc(C2=NN(C)C(=O)C3(CCCC3)C2)cc1`, the growth is 113% in the assay on SR leukemia; 111% in the assay on RPMI-8226 leukemia; 102% with OVCAR-8 ovarian; 102% in the assay with OVCAR-5 ovarian; 106% in the assay with OVCAR-4 ovarian; 110% in the assay with SK-OV-3 ovarian. Besides, the growth was 110% in the assay on IGROV1 ovarian; 110% in the assay on OVCAR-3 ovarian; 109% in the assay on HS 578T breast; 102% in the assay on NCI/ADR-RES ovarian; 102% in the assay on T-47D breast; 117% in the assay with BT-549 breast. The growth is 107% with MDA-MB-435 melanoma; 103% with SW-620 colon; 89.8% with MCF7 breast; 104% in the assay on HCT-116 colon; 110% with HCC-2998 colon; 104% in the assay with KM12 colon.
For the compound `COc1ccc(-c2cc(-c3ccc(Cl)cc3)c(C#N)c(=O)n2Cc2ccc(C(=O)O)cc2)cc1`, the growth is 28.9% with SR leukemia; 79.9% with RPMI-8226 leukemia; 99% with OVCAR-8 ovarian; 105% with OVCAR-5 ovarian; 88.6% in the assay on OVCAR-4 ovarian; 114% in the assay with SK-OV-3 ovarian. Moreover, the growth with IGROV1 ovarian is 96.9%; with OVCAR-3 ovarian, 6.02% (active); in the assay on HS 578T breast, 31.9%; with NCI/ADR-RES ovarian, 83.6%; with T-47D breast, 48.7%; in the assay on BT-549 breast, 62.8%. For the same compound, the growth in the assay with MDA-MB-435 melanoma was 21.1%; in the assay with SW-620 colon, 94.8%; with MCF7 breast it was 33.3%; in the assay on HCT-116 colon, 77.7%; in the assay with HCC-2998 colon it was 95.6%; in the assay with KM12 colon, 43.2%.
As for `Cn1cc(CNc2nc3ccc(OC/C(=C/F)CN)cc3o2)ccc1=O`, the growth was 117% in the assay on SR leukemia; 110% in the assay on RPMI-8226 leukemia; 111% in the assay on OVCAR-8 ovarian; 101% with OVCAR-5 ovarian; 106% with OVCAR-4 ovarian; 109% in the assay with SK-OV-3 ovarian. The growth in the assay on IGROV1 ovarian is 102%; in the assay with OVCAR-3 ovarian it was 112%; in the assay on HS 578T breast it was 103%; in the assay with NCI/ADR-RES ovarian, 102%; in the assay with T-47D breast, 105%; with BT-549 breast, 99.8%. Further, the growth in the assay on MDA-MB-435 melanoma was 104%; in the assay with SW-620 colon, 107%; in the assay with MCF7 breast it was 91.7%; with HCT-116 colon it was 103%; with HCC-2998 colon it was 99%; with KM12 colon it was 105%.
